# Experiment: PubChem AID 651827
# Conditions: Ricerca radioligand binding panel, percent inhibition, at 10 µM, stronger effect = higher value
smiles,measurement,setting,value
CS(=O)(=O)N(CC(=O)NCC1CC1)c1cc(C(F)(F)F)ccc1Cl,inhibition,Adenosine A2A binding,-8%
same,inhibition,Adenosine A3 binding,1%
same,inhibition,EGF receptor binding,14%
same,inhibition,IL-1 receptor binding,15%
same,inhibition,L-type Ca benzothiazepine site,48%
same,inhibition,L-type Ca dihydropyridine site,36%
same,inhibition,Melatonin MT1 binding,16%
same,inhibition,PAF receptor binding,15%
same,inhibition,Purinergic P2Y binding,20%
same,inhibition,Serotonin transporter binding,15%
same,inhibition,Thyroid hormone binding,16%
same,inhibition,,-9%
same,inhibition,hERG binding,-2%

# Source: PubChem BioAssay AID651827 (Vanderbilt Specialized Chemistry Center, 2012)
